Among all 310,000 compounds or so, about 14,000 (4.5%) showed an effect of 50% or more. Effects have a minus sign here. What follows is part of a selection rich in strong results, with near analogues and random picks from the rest.
The molecules below were run against human ether-à-go-go-related gene (hERG) potassium channel (human, UniProt Q12809) (assay: primary screen, population patch clamp on CHO cells stably expressing hERG; higher = less effect of the substance).
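Also: peak tail current of the secondary pulse compared with the same well before compound.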

human ether-à-go-go-related gene (hERG) potassium channel, sequence (Q12809 whole entry, looked up): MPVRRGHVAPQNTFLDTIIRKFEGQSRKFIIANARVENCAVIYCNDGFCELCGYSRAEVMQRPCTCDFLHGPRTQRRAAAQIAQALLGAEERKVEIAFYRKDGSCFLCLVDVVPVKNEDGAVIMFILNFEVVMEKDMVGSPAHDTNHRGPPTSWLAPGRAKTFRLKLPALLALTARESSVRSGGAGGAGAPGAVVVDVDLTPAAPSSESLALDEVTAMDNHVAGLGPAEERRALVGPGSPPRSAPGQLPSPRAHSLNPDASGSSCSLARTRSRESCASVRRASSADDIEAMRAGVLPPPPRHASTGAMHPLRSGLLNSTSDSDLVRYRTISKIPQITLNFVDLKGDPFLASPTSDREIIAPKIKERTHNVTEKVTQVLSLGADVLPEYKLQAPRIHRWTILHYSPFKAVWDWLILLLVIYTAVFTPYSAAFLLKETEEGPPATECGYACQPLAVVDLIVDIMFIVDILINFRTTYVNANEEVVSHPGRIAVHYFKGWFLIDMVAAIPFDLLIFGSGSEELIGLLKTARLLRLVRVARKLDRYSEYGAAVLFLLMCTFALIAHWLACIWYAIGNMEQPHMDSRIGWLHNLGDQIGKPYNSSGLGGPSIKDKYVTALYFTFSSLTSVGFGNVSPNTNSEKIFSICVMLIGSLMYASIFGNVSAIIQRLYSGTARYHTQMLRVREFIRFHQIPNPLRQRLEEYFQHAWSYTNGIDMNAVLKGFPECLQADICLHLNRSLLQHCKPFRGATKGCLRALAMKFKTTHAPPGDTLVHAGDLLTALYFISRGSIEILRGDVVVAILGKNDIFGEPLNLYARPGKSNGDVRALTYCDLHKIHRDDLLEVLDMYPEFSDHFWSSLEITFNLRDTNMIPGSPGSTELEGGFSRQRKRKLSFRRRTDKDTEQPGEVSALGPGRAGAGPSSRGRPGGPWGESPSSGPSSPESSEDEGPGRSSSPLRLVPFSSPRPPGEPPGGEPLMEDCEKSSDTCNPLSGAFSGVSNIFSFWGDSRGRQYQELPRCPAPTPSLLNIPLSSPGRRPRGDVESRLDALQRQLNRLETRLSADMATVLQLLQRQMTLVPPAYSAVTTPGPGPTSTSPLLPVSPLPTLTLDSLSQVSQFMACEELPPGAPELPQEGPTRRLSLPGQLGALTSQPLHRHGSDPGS

Row | Compound | hERG current change (%, negative = inhibition) at 10uM [%]
1 | CN(CCc1ccccn1)C1CCCN(S(=O)(=O)c2ccc(F)c(Cl)c2)C1 (stereo not shown) | -48
2 | CCOC(=O)C1=C(c2ccc(O)cc2)NC(=O)NC1C (stereo not shown) | 9.47
3 | C=C1CC[C@@]2(O)[C@H]3Cc4ccc(O)c5c4[C@@]2(CCN3CC2CC2)[C@H]1O5 | -2.73
4 | CCCN1CCC(=O)N([C@H](CSc2ccc(Br)cc2)Cc2ccccc2)CC1 | -71.2
5 | CC(=O)Nc1ccc(CN2CCCCCCC2)cc1 | -4.11
6 | COc1ccc(NS(=O)(=O)c2cccc(C(=O)N3CCC3)c2)cc1 | 10.5
7 | O=c1oc2cc([N+](=O)[O-])ccc2nc1/C=C(\O)c1cccc(Br)c1 | 4.15
8 | O=C(CSCc1cccc(F)c1)N1CCN(c2ccccc2)CC1 | -19.2
9 | COC(=O)Nc1ccc(S(=O)(=O)N2CCCc3ccccc32)cc1 | 8.63
10 | O=C(Nc1ccc(F)cc1)c1oc2ccccc2c1NC(=O)C1CCCC1 | -4.15
11 | Cc1ccc(NC(=O)c2sc(Cl)nc2-c2ccccc2)cc1 | 18.2
12 | Cc1ccc(NC(=O)NCC2CCN(Cc3cccc(Cl)c3)CC2)cc1Cl | -19.7
13 | CC(=O)NC1CC2CCCC(C1)N2Cc1ccc(C)cc1 (stereo not shown) | -30.5
14 | CCOC(=O)N1CCN(C(=O)CNC(=O)c2nn(-c3ccc(OC)cc3OC)c(=O)c3ccccc23)CC1 | -4.94
15 | COc1ccc(COC(=O)C2CC(=O)N(Cc3ccc(C)cc3)C2)cc1 (stereo not shown) | -58.3
16 | CC(=O)c1ccc(OCC(=O)N(C)CC(=O)Nc2ccc(N3CCOCC3)cc2)cc1 | 9.61
17 | O=C(Nc1cc(Cl)ccc1O)C1CC(c2ccccc2Cl)=NO1 (stereo not shown) | 20.3
18 | COc1cc(C(C)=O)ccc1OC(=O)C(C)N1C(=O)c2ccccc2C1=O (stereo not shown) | -13
19 | CCN(CC)C(=O)C1CCCN(C/C=C/c2ccccc2[N+](=O)[O-])C1 (stereo not shown) | -33
20 | CC(C)c1ccc(/C=C/C(=O)NCCCN2CCOCC2)cc1 | -39
21 | CS(=O)(=O)c1ccc(C(=O)NCC2(N3CCCCC3)CCCCC2)cc1 | -11
22 | O=C(NCCCOc1cccc(CN2CCCCC2)c1)c1ccc(Cl)c(Cl)c1.O=C(O)C(=O)O | -60.8
23 | CCN1CCC[C@H]1CNC(=O)c1c(O)c(Cl)cc(Cl)c1OC.O=C(O)C(O)C(O)C(=O)O | -13.8

Row | Compound | hERG current change (%, negative = inhibition) at 10uM [%]
24 | COc1cccc(Nc2ncnc3onc(-c4ccccc4OC)c23)c1 | -4.9
25 | CCCOC(=O)c1ccc(OCC(O)CN2CCN(C(=O)c3ccccc3)CC2)cc1.Cl (stereo not shown) | -73.7
26 | Cc1cc(C=C2C(=O)N(C)C(=O)N(C)C2=O)c(C)n1-c1ccccc1 | 17.5
27 | CCOc1ccc(C(=O)OCC(=O)NC2CCCC2)cc1OCC | 8.34
28 | O=[N+]([O-])c1ccccc1N/N=C1\CC2CC=CC12 (stereo not shown) | 46.5
29 | O=C(COc1ccccc1)N1CCN=C1c1ccccc1 | -77.5
30 | CC(=Nc1ccc2c(c1)nc(CO)n2C)C1=C(O)CC(C)(C)CC1=O | 2.09
31 | O=C(Nc1ccc(C(=O)O)cc1)/C(=C\c1ccc2c(c1)OCO2)NC(=O)c1ccccc1 | 22
32 | COc1ccc(C2=NOC(Cn3nc(C(=O)NCc4ccco4)cc3-c3ccccc3)C2)cc1 (stereo not shown) | -68.2
33 | CCOc1ccc(NC(=O)CN(C)C(=O)CCCc2c[nH]c3ccccc23)cc1OCC | -3.25
34 | CC(Oc1ccc(Cl)cc1)C(=O)NCCCn1ccnc1 (stereo not shown) | -7.09
35 | COc1cc(NS(=O)(=O)c2ccc(NC(=S)NC(=O)c3ccco3)cc2)ncn1 | 20.4
36 | O=C1CCc2cc(S(=O)(=O)N3CCN(Cc4ccc5c(c4)OCO5)CC3)ccc2N1 | -70.1
37 | CCCn1c(-c2cccc([N+](=O)[O-])c2)nc2c1c(=O)[nH]c(=O)n2Cc1ccccc1 | -66.4
38 | Cc1ccccc1NC(=O)NNC(=O)OC(C)(C)C | -6.37
39 | O=C(COC(=O)/C=C/c1ccc(F)cc1)NCc1cccs1 | 8.26
40 | O=C(NC1CC2CCCC(C1)N2Cc1ccccc1)c1cccc(F)c1 (stereo not shown) | -56.8
41 | CCOC(=O)C1C(=O)NC(c2ccccc2)=NC1c1ccc(OC)cc1 (stereo not shown) | -12.2
42 | Cc1cc(C)c2cc(CN(Cc3cccnc3)C(=O)c3ccc(F)cc3)c(Cl)nc2c1 | -64.7
43 | O=C1CSC(c2ccc([N+](=O)[O-])cc2)N1C1CCCCC1 (stereo not shown) | -47.4
44 | Cc1cc(S(=O)(=O)NCCCN2CCOCC2)c(Cl)cc1Cl | -13.1
45 | O=C(Cc1ccccc1)N/N=C/c1ccc(-c2ccc([N+](=O)[O-])cc2)o1 | 4.21
46 | Cc1ccccc1NC(=O)CSc1ccc2nnc(-c3ccccn3)n2n1 | -23.8

Row | Compound | hERG current change (%, negative = inhibition) at 10uM [%]
47 | CN(Cc1cccs1)C(=O)c1cc(S(=O)(=O)N2CCOCC2)ccc1N1CCCC1 | -27.1
48 | Cc1ccc(C)c(OCc2cc(C(=O)N3CCN(c4ccccc4)CC3)no2)c1 | -31.4
49 | CN(c1ccc(C(=O)NCc2ccncc2)cc1)S(=O)(=O)c1ccc(Cl)cc1 | -52.1
50 | Cc1cc(CN2CCCC(CO)(Cc3cccc(Cl)c3)C2)n[nH]1 (stereo not shown) | -43.2
51 | N#CC1=CN(Cc2ccccc2)C=C(/C=N/Nc2ccccc2)C1 | -5.72
52 | CCN1C(=O)c2ccccc2Sc2ccc(C(=O)NCCCN3CCOCC3)cc21 | -17.8
53 | O=[N+]([O-])c1ccc2c3n([n+]([O-])c2c1)CCN=C3c1ccc(Cl)cc1 | -29.6
54 | O=C(COC(=O)CNS(=O)(=O)c1ccc(F)c(F)c1F)Nc1ccc(OC(F)F)cc1 | -65.2
55 | COC(C(=O)N/N=C(\C)CC(=O)Nc1ccc(N(C)C)cc1)c1ccccc1 (stereo not shown) | 15.3
56 | C=C(C)C(=O)N1CC2(CC(c3cccc(NC(=O)/C=C\C=C/C)c3)=NO2)C[C@H]1C(N)=O (stereo partly shown) | 0.942
57 | Cc1cc(Cl)ccc1OCCCC(=O)N1CCCCC1 | -14.2
58 | Cc1c(CC(=O)N2CCN(C(=O)C3COc4ccccc4O3)CC2)c(=O)oc2c(O)c(O)ccc12 (stereo not shown) | -0.208
59 | CC(C)C(NC(=O)c1ccc2c(c1)OCO2)C(=O)N/N=C\c1ccco1 (stereo not shown) | 2.3
60 | CCCN(C(=O)CSCc1ccccc1C)c1c(N)n(Cc2ccccc2)c(=O)[nH]c1=O | -4.64
61 | NC(CSCc1ccccc1Cl)C(=O)O (stereo not shown) | 0.173
62 | CC(C)n1cnnc1SCC(=O)NCC(=O)Nc1ccc(F)cc1 | 11.2
63 | O=C(NCCCN1CCCC1)c1ccc(CSCc2cccc(Cl)c2)o1 | -61.8
64 | CCOC(=O)/C(=C/c1c(C)n(C)c2ccc([N+](=O)[O-])cc12)C(C)=O | -19.6
65 | CCCNC(=O)N1CCN(c2nc(C(C)C)c3c(c2C#N)CC(C)(C)OC3)CC1 | 4.84
66 | COc1cccc(NC(=O)c2ccc(NCCCN3CCC(C)CC3)c([N+](=O)[O-])c2)c1 | -56.2
67 | c1ccc(-n2ncc3c2ncn2nc(-c4ccco4)nc32)cc1 | 13.3
68 | COc1ccc(C2c3c(ccc4ccccc34)Oc3ncn4nc(Cc5ccccc5)nc4c32)cc1OC (stereo not shown) | -7.49
69 | O=C(CSc1nnc(COc2ccc(Cl)cc2)o1)N1CCN(c2ccccc2)CC1 | -1.37

Row | Compound | hERG current change (%, negative = inhibition) at 10uM [%]
70 | O=C(COC(=O)COc1ccccc1[N+](=O)[O-])Nc1ccccc1Br | 3.82
71 | Cc1cc(Cn2ccnc2)c(C)c([N+](=O)[O-])c1Cn1ccnc1 | -7.19
72 | COc1ccccc1NS(=O)(=O)c1cc(-c2cnc(C3CC3)o2)ccc1C | 3.37
73 | Cc1ccc(NC(=O)c2cn(CCC#N)nc2-c2ccc3c(c2)OCCO3)c([N+](=O)[O-])c1 | -33.9
74 | Cc1ccc(NC2=C(Cl)C(=O)OC2OC(=O)c2ccc(C)cc2)cc1 (stereo not shown) | -51.7
75 | Cc1ccc(S(=O)(=O)C2(C(=O)NCc3ccccc3Cl)CC2)cc1 | -15.2
76 | Cc1cnnn1-c1ccc([N+](=O)[O-])cc1 | 23.5
77 | O=C(CSc1ccc(F)cc1)N1CCOCC1 | 16.2
78 | CC1CCN(C(=O)c2nc[nH]c2C(=O)OCCNC(=O)OC(C)(C)C)CC1 | 4.23
79 | COc1ccc2c(CC(=O)OCC(=O)NC(N)=O)coc2c1 | 0.524
80 | COc1cc(/C=N/NC(=O)c2ccncc2)ccc1OCCN1CCCCC1 | -3.37
81 | CCOc1ccccc1/C=C/C(=O)NCC(=O)N1CCC(N(C)C2CCCCC2C)CC1 (stereo not shown) | -54.7
82 | CC(CNC(=O)CCS(=O)(=O)c1ccc2c(c1)NC(=O)CO2)c1ccccc1 (stereo not shown) | -6.68
83 | Cc1ccc(CNC(=O)CCn2cc(-c3ccc(F)cc3)nc2-c2ccncc2)cc1 | -50.1
84 | O=S(=O)(c1cccc(Cl)c1)N1CCC(c2nc3ccccc3[nH]2)CC1 | 2.21
85 | COC(=O)c1ccccc1NC(=O)c1ccc(Cn2cc(Cl)cn2)o1 | 4.21
86 | CSc1nc(N2CCN(C)CC2)c2ccccc2n1 | -49.1
87 | CC1CCCC(C)N1C(=O)c1cc(F)c(F)cc1Cl (stereo not shown) | 16.1
88 | CCCCCCCCCCCCCCCC[n+]1cccc(C(=O)N(CC)CC)c1.[Br-] | -69.7
89 | O=C(C1CCCN1S(=O)(=O)c1cccc2cccnc12)N1CCc2ccccc21 (stereo not shown) | -31.7
90 | O=C1C2CCCCN2C(=O)N1CCCCN1CCN(c2cccc(Cl)c2)CC1 (stereo not shown) | -60.6
91 | Cc1ccc(Cn2ccnc2C(=O)Nc2ccccc2)cc1 | 6.59
